Targets with a hit are over-represented here; the source holds about 8,800 in all. About 0.5% of all pairs of compound and target were hits.

Experimental findings from the supplement of paper PMC10849652 are described below.

Chain of UniProt O75521 (O75521 whole entry, looked up): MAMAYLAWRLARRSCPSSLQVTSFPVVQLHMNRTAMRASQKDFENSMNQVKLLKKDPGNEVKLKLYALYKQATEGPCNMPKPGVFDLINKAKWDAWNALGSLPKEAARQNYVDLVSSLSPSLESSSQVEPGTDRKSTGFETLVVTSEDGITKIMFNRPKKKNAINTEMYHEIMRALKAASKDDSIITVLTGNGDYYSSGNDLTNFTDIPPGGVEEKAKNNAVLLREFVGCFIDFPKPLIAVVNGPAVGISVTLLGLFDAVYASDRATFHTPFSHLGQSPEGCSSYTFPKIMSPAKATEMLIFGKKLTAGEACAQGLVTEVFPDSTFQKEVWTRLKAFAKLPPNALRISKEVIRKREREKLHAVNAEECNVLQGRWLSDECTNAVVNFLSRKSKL
Chain of UniProt Q9UI10 (Q9UI10 whole entry, looked up): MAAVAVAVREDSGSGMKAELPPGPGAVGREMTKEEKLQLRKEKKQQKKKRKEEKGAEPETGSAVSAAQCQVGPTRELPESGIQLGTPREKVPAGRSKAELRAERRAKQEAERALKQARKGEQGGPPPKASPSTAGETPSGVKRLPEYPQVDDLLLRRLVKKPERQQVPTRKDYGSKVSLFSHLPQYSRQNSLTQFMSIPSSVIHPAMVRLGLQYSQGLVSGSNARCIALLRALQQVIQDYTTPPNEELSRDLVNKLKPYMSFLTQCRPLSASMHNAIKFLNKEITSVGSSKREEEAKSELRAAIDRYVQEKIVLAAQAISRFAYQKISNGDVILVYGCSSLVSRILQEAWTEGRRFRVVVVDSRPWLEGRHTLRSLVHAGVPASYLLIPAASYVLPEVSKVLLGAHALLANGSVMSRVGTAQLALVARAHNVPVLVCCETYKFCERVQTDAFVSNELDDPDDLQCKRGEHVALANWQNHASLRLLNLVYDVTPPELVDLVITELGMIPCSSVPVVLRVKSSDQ
Chain of UniProt Q15723 (Q15723 whole entry, looked up): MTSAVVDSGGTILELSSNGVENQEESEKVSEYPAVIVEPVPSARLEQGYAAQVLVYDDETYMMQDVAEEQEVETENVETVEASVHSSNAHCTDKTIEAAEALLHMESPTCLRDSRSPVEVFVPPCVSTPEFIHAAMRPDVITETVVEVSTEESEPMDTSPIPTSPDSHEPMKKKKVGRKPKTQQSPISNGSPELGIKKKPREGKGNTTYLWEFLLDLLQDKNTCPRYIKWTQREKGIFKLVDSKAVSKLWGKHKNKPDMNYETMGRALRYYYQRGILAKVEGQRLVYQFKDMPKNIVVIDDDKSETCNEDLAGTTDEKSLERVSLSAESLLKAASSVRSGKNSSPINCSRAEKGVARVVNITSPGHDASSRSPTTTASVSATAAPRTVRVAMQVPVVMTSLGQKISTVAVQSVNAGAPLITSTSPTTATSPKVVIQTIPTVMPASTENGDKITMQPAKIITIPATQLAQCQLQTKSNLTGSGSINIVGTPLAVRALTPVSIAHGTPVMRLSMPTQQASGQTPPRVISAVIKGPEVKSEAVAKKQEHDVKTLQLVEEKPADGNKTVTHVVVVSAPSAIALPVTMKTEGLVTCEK
Chain of UniProt P57772 (P57772 whole entry, looked up): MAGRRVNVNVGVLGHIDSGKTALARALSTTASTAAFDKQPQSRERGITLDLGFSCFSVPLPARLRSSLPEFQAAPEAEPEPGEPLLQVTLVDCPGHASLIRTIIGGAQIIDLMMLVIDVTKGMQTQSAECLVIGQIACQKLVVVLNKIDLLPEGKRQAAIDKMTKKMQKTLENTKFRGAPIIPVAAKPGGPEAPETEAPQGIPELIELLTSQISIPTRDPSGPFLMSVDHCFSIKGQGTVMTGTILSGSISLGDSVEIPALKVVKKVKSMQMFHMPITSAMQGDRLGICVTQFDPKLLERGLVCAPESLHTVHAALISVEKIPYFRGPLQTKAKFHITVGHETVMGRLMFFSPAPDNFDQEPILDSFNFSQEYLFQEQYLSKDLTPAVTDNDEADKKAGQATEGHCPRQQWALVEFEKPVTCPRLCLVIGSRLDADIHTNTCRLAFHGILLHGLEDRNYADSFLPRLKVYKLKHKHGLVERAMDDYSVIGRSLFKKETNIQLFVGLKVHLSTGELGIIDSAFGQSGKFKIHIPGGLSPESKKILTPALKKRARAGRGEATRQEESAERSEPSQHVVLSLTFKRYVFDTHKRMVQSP
Chain of UniProt Q8TEQ6 (Q8TEQ6 whole entry, looked up): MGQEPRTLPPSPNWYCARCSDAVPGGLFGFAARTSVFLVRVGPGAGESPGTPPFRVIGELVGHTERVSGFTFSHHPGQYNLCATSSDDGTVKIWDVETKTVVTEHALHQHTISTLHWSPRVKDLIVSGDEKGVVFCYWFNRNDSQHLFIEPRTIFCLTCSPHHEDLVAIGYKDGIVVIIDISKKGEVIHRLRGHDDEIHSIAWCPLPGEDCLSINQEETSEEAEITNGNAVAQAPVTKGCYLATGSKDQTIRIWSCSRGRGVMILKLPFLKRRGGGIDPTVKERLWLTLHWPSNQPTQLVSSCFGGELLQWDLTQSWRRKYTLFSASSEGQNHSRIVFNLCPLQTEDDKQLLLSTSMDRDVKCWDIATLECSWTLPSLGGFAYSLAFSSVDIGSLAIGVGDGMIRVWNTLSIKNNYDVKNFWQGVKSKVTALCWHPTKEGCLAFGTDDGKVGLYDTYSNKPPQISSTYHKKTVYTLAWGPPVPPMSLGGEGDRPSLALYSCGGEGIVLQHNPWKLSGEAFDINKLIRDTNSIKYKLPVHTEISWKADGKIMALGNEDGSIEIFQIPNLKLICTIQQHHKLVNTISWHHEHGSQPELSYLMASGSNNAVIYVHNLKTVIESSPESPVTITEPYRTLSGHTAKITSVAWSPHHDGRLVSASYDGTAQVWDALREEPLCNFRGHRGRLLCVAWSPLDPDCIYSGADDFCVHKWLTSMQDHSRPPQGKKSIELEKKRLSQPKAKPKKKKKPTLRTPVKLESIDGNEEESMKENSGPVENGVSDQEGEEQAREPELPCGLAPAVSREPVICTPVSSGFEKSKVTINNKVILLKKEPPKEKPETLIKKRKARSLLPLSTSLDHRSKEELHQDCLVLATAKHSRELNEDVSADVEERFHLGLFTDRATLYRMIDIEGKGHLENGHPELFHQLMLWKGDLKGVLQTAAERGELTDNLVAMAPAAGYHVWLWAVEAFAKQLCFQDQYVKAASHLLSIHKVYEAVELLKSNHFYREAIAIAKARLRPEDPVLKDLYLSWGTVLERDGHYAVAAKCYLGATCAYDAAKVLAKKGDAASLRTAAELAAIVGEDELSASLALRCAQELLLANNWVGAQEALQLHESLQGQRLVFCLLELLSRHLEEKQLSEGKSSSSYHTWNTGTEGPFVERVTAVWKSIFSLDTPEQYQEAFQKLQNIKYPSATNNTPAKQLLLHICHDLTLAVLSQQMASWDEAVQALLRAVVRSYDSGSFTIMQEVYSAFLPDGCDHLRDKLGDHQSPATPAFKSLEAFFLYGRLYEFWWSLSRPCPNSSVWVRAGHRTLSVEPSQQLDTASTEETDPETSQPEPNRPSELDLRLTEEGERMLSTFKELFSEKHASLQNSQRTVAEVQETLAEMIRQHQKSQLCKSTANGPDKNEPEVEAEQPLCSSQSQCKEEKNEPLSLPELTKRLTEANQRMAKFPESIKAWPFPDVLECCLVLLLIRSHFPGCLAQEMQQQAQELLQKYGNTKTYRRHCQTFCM
Chain of UniProt Q8NEZ5 (Q8NEZ5 whole entry, looked up): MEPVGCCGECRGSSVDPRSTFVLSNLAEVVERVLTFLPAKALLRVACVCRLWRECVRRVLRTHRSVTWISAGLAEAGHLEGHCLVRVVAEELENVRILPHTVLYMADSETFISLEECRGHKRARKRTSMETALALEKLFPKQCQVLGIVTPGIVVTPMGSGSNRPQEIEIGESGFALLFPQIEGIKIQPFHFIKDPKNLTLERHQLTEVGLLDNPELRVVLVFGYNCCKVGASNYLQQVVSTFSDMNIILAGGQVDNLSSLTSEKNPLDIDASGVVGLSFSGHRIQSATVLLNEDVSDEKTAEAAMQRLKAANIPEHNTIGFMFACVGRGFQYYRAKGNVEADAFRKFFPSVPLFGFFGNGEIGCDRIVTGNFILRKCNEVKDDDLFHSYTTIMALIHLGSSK
Chain of UniProt P06241 (P06241 whole entry, looked up): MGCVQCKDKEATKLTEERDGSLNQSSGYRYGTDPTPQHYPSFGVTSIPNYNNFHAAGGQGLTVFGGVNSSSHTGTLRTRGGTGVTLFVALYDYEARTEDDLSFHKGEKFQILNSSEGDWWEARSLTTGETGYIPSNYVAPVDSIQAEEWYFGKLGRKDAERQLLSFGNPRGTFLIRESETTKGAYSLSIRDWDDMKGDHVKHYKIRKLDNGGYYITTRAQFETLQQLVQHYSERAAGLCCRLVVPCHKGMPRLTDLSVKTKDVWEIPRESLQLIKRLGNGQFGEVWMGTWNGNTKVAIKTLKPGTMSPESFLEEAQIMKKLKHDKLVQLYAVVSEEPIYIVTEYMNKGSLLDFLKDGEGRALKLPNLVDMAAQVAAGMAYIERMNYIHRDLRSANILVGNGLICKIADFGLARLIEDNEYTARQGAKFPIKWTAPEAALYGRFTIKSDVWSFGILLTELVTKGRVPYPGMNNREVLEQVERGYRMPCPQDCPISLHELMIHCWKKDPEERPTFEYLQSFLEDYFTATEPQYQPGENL
Chain of UniProt Q9UK97 (Q9UK97 whole entry, looked up): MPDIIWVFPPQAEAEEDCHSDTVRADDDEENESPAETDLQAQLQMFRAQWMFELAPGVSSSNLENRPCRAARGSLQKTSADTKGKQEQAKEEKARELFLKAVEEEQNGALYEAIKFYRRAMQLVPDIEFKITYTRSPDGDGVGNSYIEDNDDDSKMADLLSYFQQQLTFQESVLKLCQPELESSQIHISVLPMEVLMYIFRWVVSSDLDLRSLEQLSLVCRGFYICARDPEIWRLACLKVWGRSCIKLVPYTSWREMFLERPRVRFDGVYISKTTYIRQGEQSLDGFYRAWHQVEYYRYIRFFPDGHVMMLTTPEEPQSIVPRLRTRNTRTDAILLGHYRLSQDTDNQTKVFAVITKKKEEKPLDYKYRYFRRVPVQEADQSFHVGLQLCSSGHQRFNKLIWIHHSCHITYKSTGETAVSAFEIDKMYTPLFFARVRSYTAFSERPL

Compound in the assay: CN1CCN(c2nc(C3=C(c4c[nH]c5ccccc45)C(=O)NC3=O)c3ccccc3n2)CC1 [sotrastaurin]
Nature of the assay: log2 fold change, soluble protein after heating vs DMSO (PISA); higher = thermal stabilisation; K562 lysate, 10 uM; active = over 0.2 and 3.5 SD of the protein, either way, in both replicates (recomputed). The method, boiled down:
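Quantification was by TMTpro 16plex LC-MS/MS with equalised channel sums, applied to the supernatant after 21,000xg for 90 min. Samples were crude K562 extract at 1 mg/mL protein in PBS pH 7.4 with 1 mM MgCl2, treated with 10 μM compound for 30 min, heated for 3 min across 48°C-58°C, pooled and brought to 0.5% NP-40 at 4°C. Values are log-two fold changes in thermal stability relative to solvent controls, from duplicates.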
Consider ECI2 (UniProt O75521), for which the log2 fold change is -0.045 (inactive).
To DYNC1I2 isoform 5 (UniProt Q13409) belongs -0.034 (inactive).
As to FLAD1 (UniProt Q8NFF5), the log2 fold change was 0.075 (inactive).
With FBXO22 (UniProt Q8NEZ5), the log2 fold change is 0.01 (inactive).
As for EPB41, A0A2R8Y6D0, the log2 fold change is 0.044 (inactive).
To FAM120B (UniProt Q96EK7) belongs 0.008 (inactive).
For GAA (UniProt P10253), the log2 fold change was -0.039 (inactive).
Take FARSA (UniProt Q9Y285): the log2 fold change was 0.583 (active).
Take FBXO45 (UniProt P0C2W1): the log2 fold change is 0.028 (inactive).
To EEFSEC (UniProt P57772) belongs -0.016 (inactive); to EMP3 (UniProt P54852), -0.029 (inactive); to GATAD2A isoform 3 (UniProt Q86YP4), -0.002 (inactive).
EGLN1 (UniProt Q9GZT9): the log2 fold change is 0.034 (inactive).
To FREM2 (UniProt Q5SZK8) belongs 0.056 (inactive); to EXOC5 (UniProt O00471), 0.022 (inactive).
In the case of EIF2AK1 (UniProt Q9BQI3), the log2 fold change was 0 (inactive).
Regarding FXR1 (UniProt P51114), the log2 fold change was -0.011 (inactive).
For FAT2 (UniProt Q9NYQ8), the log2 fold change was 0.125 (inactive).
Then EBP (UniProt Q15125), with -0.103 (inactive).
Then FOXK1 (UniProt P85037), with -0.012 (inactive).
On to FXR2 (UniProt P51116), for which the log2 fold change is -0.009 (inactive).
Then EIF2B4 (UniProt Q9UI10), with 0.047 (inactive); and EMC7 (UniProt Q9NPA0), with 0.026 (inactive).
To GEMIN5 (UniProt Q8TEQ6) belongs 0.015 (inactive); to DYRK1A (UniProt Q13627), -0.013 (inactive); to ESPL1 (UniProt Q14674), -0.023 (inactive).
Then FBXO9 (UniProt Q9UK97), with 0.021 (inactive); and ELF2 (UniProt Q15723), with -0.004 (inactive); and GAPVD1 isoform 6 (UniProt Q14C86), with 0.012 (inactive).
Turning to FYN (UniProt P06241), the log2 fold change is 0.023 (inactive).
Turning to ERCC4 (UniProt Q92889), the log2 fold change was 0.047 (inactive).
FBXO38 (UniProt Q6PIJ6): the log2 fold change is 0.027 (inactive).
With FTSJ3 (UniProt Q8IY81), the log2 fold change was -0.003 (inactive).
To DUS2 (UniProt Q9NX74) belongs -0.017 (inactive); to EDC4 (UniProt Q6P2E9), 0.011 (inactive).
As to FDFT1 (UniProt P37268), the log2 fold change was 0.437 (active).
